VDR inh: Inhibitors of the vitamin D receptor (VDR): qHTS; VDR-SRC2-3 peptide fluorescence polarization, 2 h; AID 504847, 2011; 0.93% of 400,000 active; Vitamin D3 receptor (Homo sapiens), P11473; Potency, µM, inactives show max response, negative = inhibition, hits mostly inhibitors
Target sequence (P11473 whole entry, looked up): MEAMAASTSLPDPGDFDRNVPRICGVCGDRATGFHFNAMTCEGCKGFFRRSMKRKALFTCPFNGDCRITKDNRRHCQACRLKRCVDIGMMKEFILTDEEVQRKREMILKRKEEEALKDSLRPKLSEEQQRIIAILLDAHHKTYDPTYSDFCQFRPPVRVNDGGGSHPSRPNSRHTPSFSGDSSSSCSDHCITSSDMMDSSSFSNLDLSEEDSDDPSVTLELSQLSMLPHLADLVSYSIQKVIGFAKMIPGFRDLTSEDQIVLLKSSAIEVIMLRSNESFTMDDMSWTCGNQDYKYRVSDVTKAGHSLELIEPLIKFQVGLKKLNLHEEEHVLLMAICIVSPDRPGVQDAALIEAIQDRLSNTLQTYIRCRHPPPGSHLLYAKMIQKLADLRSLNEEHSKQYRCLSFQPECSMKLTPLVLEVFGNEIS
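FP read-out; VDR + SRC2-3 coactivator peptide; 23 nl compound by pintool; 2 h RT incubation; reagents held at 4 deg C, protected from light.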
PLK1 PBD inh: qHTS for Inhibitors of PLK1-PDB (polo-like kinase 1 - polo-box domain): Primary Screen. Potency, µM, inactives show max response, negative = inhibition, most hits filed as inhibitors. Plk1 PBD binding of FITC phosphopeptide, fluorescence polarization. AID 720504, 2013. 2.8% of 360,000 active. Serine/threonine-protein kinase PLK1 (Homo sapiens), P53350; further: series mostly up to about 57 µM; nearly all actives have a fitted effect of over 65% in size
Tau FP inhib: qHTS for Inhibitors of Tau Fibril Formation, Fluorescence Polarization. Microtubule-associated protein tau (Homo sapiens), P10636. K18 P301L tau heparin fibrillization, Alexa594 FP, 6 h. Potency, µM (titrated, usually from 57.7 µM), inactives show top-dose activity, negative = inhibition, usual class: inhibitors. 0.39% of 280,000 active. AID 1468, 2008; further: nearly all actives have a fitted effect of over 55% in size
Target sequence (P10636 561-689 P618L limits assumed): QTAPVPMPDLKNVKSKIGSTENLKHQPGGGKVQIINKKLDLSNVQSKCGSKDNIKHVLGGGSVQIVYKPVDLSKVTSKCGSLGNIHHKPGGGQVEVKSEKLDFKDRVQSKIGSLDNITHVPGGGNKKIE
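Steps: dispense K18 P301L tau (15 uM plus 0.24 uM Alexa 594 tracer, final) in pH 7 sodium acetate; add compound; add heparin (20 uM final); incubate 6 hr, 37 C; add ThT (30 uM final); after 1 hr ambient, read FP.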
Tau ThT inhib: qHTS for Inhibitors of Tau Fibril Formation, Thioflavin T Binding. recombinant tau K18 P301L, heparin-induced fibrillization, ThT fluorescence. Potency, µM (doses to about 57.4 µM), without a hit: top-dose activity, negative = inhibition, actives largely listed as inhibitors. 2.1% of 270,000 active. AID 1460, 2008; further: nearly all actives have a fitted effect of over 55% in size
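In this qHTS, human K18 P301L tau is incubated with compound and heparin for 6 hr at 37 C, and Thioflavin T fluorescence then reports fibril load.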
Sfp inh: qHTS Assay for Inhibitors of Bacillus subtilis Sfp phosphopantetheinyl transferase (PPTase). 4'-phosphopantetheinyl transferase ffp (Bacillus subtilis), Q9F4F7. Potency, µM, for the others: largest response in the series, negative = inhibition, most hits filed as inhibitors. 3.5% of 310,000 active. AID 1490, 2009. Biochemical Sfp PPTase activity, qHTS;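 further: the enzyme is Sfp with the accession as filed and its product quenches rhodamine fluorescence; 0% = enzyme reaction without inhibitor and -100% = no enzyme wells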
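With Hepes-Na pH 7.6 buffer containing 10 mM MgCl2, Sfp (15 nM) modified BHQ-2-YbbR (12.5 uM) using rhodamine-CoA (5 uM). Two reads 30 minutes apart at 525/598 nm yielded each well's rate.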
Tau fluor counter: Counterscreen qHTS for Inhibitors of Tau Fibril Formation, Fluorescence Polarization; tau K18 P301L (four-repeat tau fragment) Alexa594 fluorescence, heparin fibrillization; Potency, µM (titrated, usually from 57.7 µM), inactives show at the top dose activity change, negative = decrease; 0.93% of 280,000 active; AID 1463, 2008; further: nearly all actives have a fitted effect of over 55% in size
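Human K18 P301L tau (15 uM unlabeled plus 0.24 uM Alexa 594-labeled, final) in 100 mM sodium acetate pH 7 was mixed with compound and 20 uM heparin and incubated 6 hr at 37 C.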
Numbers without * were called inactive. A selection: hits, their analogues and other compounds. The true share with any hit is near 6%. The call rests on the fitted dose curve; in most records, active means well fitted curve in the direction sought with a large enough effect; inconclusive means small, poorly fitted or top-dose-only effect, or another doubt; inactive means no such curve, though single readings can be large; an effect the other way counts as inactive or inconclusive. Unless noted, on the % scale 0 is the no-effect control and ±100 the full control effect; potency means the concentration at half of the fitted maximal effect.

For O=C(Nc1ccc(OC(=O)N2CCCC2)cc1)N1CCOCC1 the results were VDR inh -9.7%, PLK1 PBD inh 0.3%, Tau FP inhib 4.6%, Tau ThT inhib -4.2%, Sfp inh 8.9% and Tau fluor counter -0.4%.
Screening O=C1NC(=O)N(c2ccccc2)C(=O)/C1=C/C=C/c1ccco1 returned VDR inh 20µM*, PLK1 PBD inh 2.38µM* and Sfp inh 31.6µM*.
For CN1C[C@H](C(=O)NC2(C)OC3(O)[C@@H]4CCCN4C(=O)[C@H](Cc4ccccc4)N3C2=O)CC2c3cccc4[nH]cc(c34)C[C@H]21 (stereo partly drawn) the results were VDR inh 8.0% and PLK1 PBD inh -10.5%.
c1nc[n]([Sn]([CH]2CCCCC2)([CH]2CCCCC2)[CH]2CCCCC2)n1 was read as VDR inh 50.1µM* and Sfp inh inconclusive.
`O=C(Nc1ccc(Cl)cc1)O/N=C(\c1ccccc1)c1ccccn1` gave VDR inh 5.7%, PLK1 PBD inh inconclusive, Tau FP inhib -4.6%, Tau ThT inhib -6.3%, Sfp inh 39.8µM* and Tau fluor counter -12.8%.
Screening Cc1ccc2cc(C=C(C#N)C#N)c(Cl)nc2c1 returned VDR inh 35.5µM*, PLK1 PBD inh 8.44µM*, Tau FP inhib -8.6%, Tau ThT inhib inconclusive, Sfp inh 56.2µM* and Tau fluor counter -2.9%.
O=C1C(Cl)=C(N2CCCCCC2)C(=O)N1c1ccccc1 was read as VDR inh -3.9%, PLK1 PBD inh -7.6%, Tau FP inhib inconclusive, Tau ThT inhib 25.1µM*, Sfp inh 1.2% and Tau fluor counter inconclusive.
O=C(c1ccco1)N1CCC2(CC1)CN(Cc1ccncc1)C2 was read as VDR inh -9.3% and Sfp inh -2.7%.
`CC(=O)O[C@H]1C[C@H](O[C@H]2[C@@H](O)CC(O[C@H]3[C@@H](O)C[C@H](O[C@H]4CC[C@@]5(C)[C@H](CC[C@@H]6[C@@H]5CC[C@]5(C)[C@@H](C7=CC(=O)OC7)CC[C@]65O)C4)O[C@@H]3C)O[C@@H]2C)O[C@H](C)[C@H]1O[C@@H]1O[C@H](CO)[C@@H](O)[C@H](O)[C@H]1O` (stereo partly drawn) gave VDR inh 0.8% and Sfp inh 11.1%.
`COc1cc2c(cc1OC)-c1c(OC)c(OC)c(C=O)c3c1[C@H](C2)N(C)CC3` gave VDR inh 8.91µM*, Tau FP inhib inconclusive, Tau ThT inhib 22.4µM*, Sfp inh -8.5% and Tau fluor counter inconclusive.
NNc1n[nH]c(=S)n1N was read as VDR inh -20.6%, PLK1 PBD inh 9.1%, Tau FP inhib inconclusive, Sfp inh 2.82µM* and Tau fluor counter inconclusive.
`COCCN1C(=O)NC(=O)/C(=C\c2ccc(Br)cc2)C1=O` gave VDR inh inconclusive, PLK1 PBD inh 5.32µM*, Tau FP inhib inconclusive, Tau ThT inhib inconclusive, Sfp inh 50.1µM* and Tau fluor counter -5.7%.
Screening CCCCCCCCCC[n+]1cccc([C@@H]2CCCN2C)c1 returned VDR inh -22.2% and Sfp inh 56.2µM*.
`CCN1C[C@]2(COC(=O)c3ccccc3N3C(=O)CC(C)C3=O)CC[C@H](OC)[C@@]34C5C[C@@H]6[C@@H](OC)C[C@@](O)(C5[C@H]6OC)[C@](O)([C@@H](OC)C23)[C@@H]14` (stereo partly drawn) gave VDR inh 1.8%, Tau FP inhib 3.2%, Tau ThT inhib 8.1%, Sfp inh 7.6% and Tau fluor counter 7.4%.
`Cc1nc2ccc(Nc3nc4cc(S(=O)(=O)N5CCOCC5)ccc4o3)cc2s1` gave VDR inh -12.6%, PLK1 PBD inh 4.74µM*, Tau FP inhib -7.9%, Tau ThT inhib inconclusive, Sfp inh inconclusive and Tau fluor counter inconclusive.
For COC1(C)CC(c2ccccc2)c2c(c3ccccc3oc2=O)O1 (stereo not drawn) the results were VDR inh -5.8% and Sfp inh -5.2%.
`O=C(Nc1ccc2nc(SCC(=O)N3CCOCC3)sc2c1)c1ccc(Cl)cc1` gave VDR inh 0.6%, Tau FP inhib inconclusive, Tau ThT inhib 6.7% and Tau fluor counter -25.1%.
Screening C=CCN1C(=O)/C(=C/c2cc(C)n(-c3cccnc3)c2C)C(=O)NC1=S returned VDR inh -6.2%, PLK1 PBD inh 1.5µM*, Tau FP inhib inconclusive, Tau ThT inhib 22.4µM*, Sfp inh -90.6% and Tau fluor counter -19.1%.
COc1ccccc1NC(=O)CCn1cnc2onc(-c3ccc(F)cc3)c2c1=O was read as VDR inh 8.5%, Tau FP inhib -8.8%, Tau ThT inhib -10.6% and Tau fluor counter inconclusive.
COc1cc2c(cc1O)C[C@H]1c3c(cc(OC)c(O)c3-2)CCN1C was read as Tau FP inhib inconclusive, Tau ThT inhib 14.1µM*, Sfp inh -31.6% and Tau fluor counter inconclusive.
`CC(C)CC1C(=O)N2CCCC2C2(O)O[C@@](NC(=O)C3C=C4c5cccc6[nH]c(Br)c(c56)CC4N(C)C3)(C(C)C)C(=O)N12` (stereo partly drawn) gave VDR inh inconclusive, Tau FP inhib 8.4%, Tau ThT inhib inconclusive, Sfp inh -3.6% and Tau fluor counter inconclusive.
Screening CC/C=C\C[C@@H](/C=C/C=C\C/C=C\C/C=C\CCCC(=O)O)OO returned VDR inh 4.0%, Tau FP inhib -3.5%, Tau ThT inhib -5.0%, Sfp inh -4.6% and Tau fluor counter -6.0%.
C[C@@H]1O[C@@H](O[C@H]2C[C@@H](O)[C@]3(CO)[C@H]4[C@H](O)C[C@]5(C)[C@@H]([C@@H]6COC(=O)C6)CC[C@]5(O)[C@@H]4CC[C@]3(O)C2)[C@H](O)[C@H](O)[C@H]1O was read as Tau FP inhib -9.5%, Tau ThT inhib -7.5% and Tau fluor counter -20.0%.
For COc1ccccc1CN1CCCC2(CCN(C(=O)Oc3ccccc3)CC2)C1 the results were VDR inh 8.3% and Sfp inh 16.3%.
Oc1ccc(Cl)cc1Sc1cc(Cl)ccc1O was read as VDR inh 3.1%, PLK1 PBD inh inconclusive and Sfp inh 19.2%.
`O=C1CN(C(=O)COC(=O)Cc2ccccc2)c2ccccc2N1` gave VDR inh -17.9%, PLK1 PBD inh 29.9µM*, Tau FP inhib -5.6%, Tau ThT inhib 7.3%, Sfp inh 5.3% and Tau fluor counter 6.7%.
O=C(Nc1ccc2nc(SCC(=O)N3CCCc4ccccc43)sc2c1)c1cccc(F)c1 was read as VDR inh -1.8%, Tau FP inhib inconclusive, Tau ThT inhib 1.3% and Tau fluor counter inconclusive.
CC1(C)N(O)C2CCCCC2N1O (stereo not drawn) was read as VDR inh 7.8%, PLK1 PBD inh -2.4%, Tau FP inhib -8.6%, Tau ThT inhib -3.1%, Sfp inh 56.2µM* and Tau fluor counter 5.7%.
C[C@@H]([C@@H](O)c1ccccc1)N(C)C(=O)Cc1ccccc1 was read as VDR inh 3.8% and PLK1 PBD inh -4.3%.

Assay outcomes from PubChem BioAssay.
